Active and inactive are the calls of the source. Rule for the calls: active = hit-call score of the fitted dose curve at least 0.9, where 1 is the maximum; inactive = score below 0.9.

Read-out in this experiment: Actin alpha 1 (ACTA1), ACTA1 (gene 58)
Put plainly: BSK_MyoF_ACTA1: BioMAP Diversity Plus: MyoF Assay for Actin alpha 1 (ACTA1) Biomarker Activity (AID 2284244). Conditions: primary human lung fibroblasts. On the procedure: BSK_MyoF is a cell-based, multiplexed-readout assay that uses lung fibroblasts, […], with measurements taken at 24 hours after chemical dosing in a microplate: 96-well plate.BSK_MyoF_ACTA1 is an assay component measured in the BSK_MyoF assay. It measures a-SMA antibody related to regulation of gene expression using ELISA technology.Data from the assay component BSK_MyoF_ACTA1 was analyzed at the endpoint, BSK_MyoF_ACTA1, in the positive analysis fitting direction relative to DMSO as the negative control and baseline of activity. Using a type of binding reporter, gain or loss-of-signal activity can be used to understand protein changes. To generalize the intended target to other relatable targets, this assay endpoint is annotated to the 'cell adhesion molecules' intended target family, where the subfamily is 'actin'.
The levels of cell surface (or secreted, indicated by the prefix "s") biomarker endpoints were measured by ELISA. Overt cytotoxicity to cells in confluent adherent cultures (all systems other than the BT system) was assessed by measuring total protein levels using sulforhodamine B (SRB) staining in parallel cultures at the time of biomarker measurements, indicated as SRB endpoints. For proliferation assays for adherent cell types, individual cell types are cultured at sub-confluence and relative cell numbers quantified by SRB staining at time points optimized for each system (48 h: 3C and CASM3C systems; 72 h: BT and HDF3CGF systems; 96 h: SAg system). SRB was performed by staining cells with 0.1% SRB after fixation with 10% TCA and reading wells at 560 nm.Viability and proliferation of PBMC (T cells) was quantified by Alamar Blue reduction for the SAg and BT systems. For PBMC viability (referred to as PBMC Cytotoxicity within the assay endpoint names), cells were plated (75,000/well in a 96-well plate) and then chemical samples added for 1 h before addition of activators, SEB and TSST-1 (20 ng/mL final concentration each). Cells were incubated for 90 h. Then, Alamar Blue (20 uL/well) (Invitrogen, Cat DAL1100) was added for 6 h, and the plates were read with a fluorescence microplate reader at 546/580 nm (excitation/emission). For PBMC proliferation, cells were plated and activated as above but incubated for only 16 h prior to addition of Alamar Blue. Plates were read after 6 h.
With `c1ccc2c(c1)ccc1ncccc12`, the outcome was inactive.
Same read-out and setting: in the case of `O=C(Nc1ccccc1SSc1ccccc1NC(=O)c1ccccc1)c1ccccc1` it was “inactive”; in that of `S=C(NC1CCCCC1)NC1CCCCC1`, “inactive”.
The term AC50 denotes the concentration giving half of the maximal activity seen. For the molecule `C=CCOc1c(Br)cc(Br)cc1Br`, the AC50 is 24.4 µM (active).
In the case of `CC(C)(c1cc(Br)c(OCCO)c(Br)c1)c1cc(Br)c(OCCO)c(Br)c1`, the concentration at half-maximal activity (AC50) was 10.7 µM (active).
On to `CC(C)C(=O)C(C)C`, for which the result was inactive.
Regarding `CCCCC/C=C\C/C=C\CCCCCCCC(=O)OC`, the concentration at half-maximal activity (AC50) was 29.4 µM (active).
Turning to `c1ccc2c(c1)ccc1cc3c(ccc4ccccc43)cc12`, the outcome was inactive.
On the same count and under the same terms, to `C=CCOCC(O)CCl` (configuration not stated) belongs “inactive”.
`O=C(Cl)c1cc(C(=O)Cl)cc(C(=O)Cl)c1`: the AC50 is 35.1 µM (active).
With `O=c1c2ccccc2oc2ccccc12`, the result was inactive.
Regarding `CCOc1nc(F)cc2nc(S(=O)(=O)Nc3c(Cl)cccc3C(=O)OC)nn12`, the result was inactive.
Same read-out and setting: in the case of `N#[N+]c1ccc2c(S(=O)(=O)[O-])cccc2c1O` it was “inactive”.
As for `CCCCC(CC)COC(=O)c1ccccc1O` (configuration not stated), the outcome was inactive.
On the same count and under the same terms, in the case of `CCCCCCCCc1ccc(Nc2ccc(CCCCCCCC)cc2)cc1` it was “inactive”.
Still for that read-out and setting: in the case of `O=Nc1ccc(O)cc1` it was “inactive”.
Take `CC1OC1C1CCC2(C)OC2C1` (configuration not stated): the result was inactive.
Still for that read-out and setting: to `C=CC=CC=CCCCCC` belongs “inactive”; to `CCO[Si](CCCN=C=O)(OCC)OCC`, “inactive”.
Same read-out and setting: in the case of `CCCCNc1ccc(NCCCC)c2c1C(=O)c1ccccc1C2=O` it was “inactive”.
On the same count and under the same terms, in the case of `c1ccc(-c2ccccn2)nc1` it was “inactive”; in that of `COc1ccc2nc(N)sc2c1`, “inactive”.
Regarding `C=CC(=O)OCC(Br)CBr` (configuration not stated), the AC50 was 20 µM (active).
Still for that read-out and setting: in the case of `COCc1c(C(C)C)nc(C(C)C)c(/C=C/[C@@H](O)C[C@@H](O)CC(=O)O)c1-c1ccc(F)cc1` it was 0.0484 µM (active).
Same read-out and setting: to `C#CC1(O)CC[C@H]2[C@@H]3CCC4=CCCC[C@@H]4[C@H]3CC[C@@]21C` (some centres not stated) belongs 32.2 µM (active).
The same measure, in the same setting: in the case of `CCCCCCCCCCCCCCCC[N+](C)(C)CC` it was 0.757 µM (active).
With `C/C=C\C/C=C/CCCCCCCCOC(C)=O`, the half-maximal activity concentration (AC50) was 31.9 µM (active).

The values above are taken from PubChem BioAssay (EPA / NIEHS).
